Results: PubChem BioAssay AID504339 (National Center for Advancing Translational Sciences (NCATS), 2011)
About 17,000 (4.4%) of roughly 390,000 compounds were called active. Roughly 8% stayed inconclusive and do not appear here. The sample as a whole holds a higher share of actives than the screen did. A number with no mark means an inactive call. Calls follow the shape of the dose curve; as a rule, active = well fitted inhibition curve with a large enough effect; inconclusive = small, poorly fitted or top-dose-only effect; inactive = no such curve, though single readings can be large or run the other way.

Target: Lysine-specific demethylase 4A (Homo sapiens) (UniProt O75164)
Assay: qHTS Assay for Inhibitors of JMJD2A-Tudor Domain; also: nearly all actives have a fitted effect of over 50% in size
Settings: AlphaScreen JMJD2A-Tudor / H3K4me3 peptide binding; series mostly up to 114 µM; activity change, negative = inhibition: at the top concentration
% is scaled to controls: 0 for no effect and ±100 for the full control effect; potency is read from the fitted curve at half-maximal effect.

Chain of Lysine-specific demethylase 4A (Homo sapiens) (O75164 whole entry, looked up, the tested form may be a part): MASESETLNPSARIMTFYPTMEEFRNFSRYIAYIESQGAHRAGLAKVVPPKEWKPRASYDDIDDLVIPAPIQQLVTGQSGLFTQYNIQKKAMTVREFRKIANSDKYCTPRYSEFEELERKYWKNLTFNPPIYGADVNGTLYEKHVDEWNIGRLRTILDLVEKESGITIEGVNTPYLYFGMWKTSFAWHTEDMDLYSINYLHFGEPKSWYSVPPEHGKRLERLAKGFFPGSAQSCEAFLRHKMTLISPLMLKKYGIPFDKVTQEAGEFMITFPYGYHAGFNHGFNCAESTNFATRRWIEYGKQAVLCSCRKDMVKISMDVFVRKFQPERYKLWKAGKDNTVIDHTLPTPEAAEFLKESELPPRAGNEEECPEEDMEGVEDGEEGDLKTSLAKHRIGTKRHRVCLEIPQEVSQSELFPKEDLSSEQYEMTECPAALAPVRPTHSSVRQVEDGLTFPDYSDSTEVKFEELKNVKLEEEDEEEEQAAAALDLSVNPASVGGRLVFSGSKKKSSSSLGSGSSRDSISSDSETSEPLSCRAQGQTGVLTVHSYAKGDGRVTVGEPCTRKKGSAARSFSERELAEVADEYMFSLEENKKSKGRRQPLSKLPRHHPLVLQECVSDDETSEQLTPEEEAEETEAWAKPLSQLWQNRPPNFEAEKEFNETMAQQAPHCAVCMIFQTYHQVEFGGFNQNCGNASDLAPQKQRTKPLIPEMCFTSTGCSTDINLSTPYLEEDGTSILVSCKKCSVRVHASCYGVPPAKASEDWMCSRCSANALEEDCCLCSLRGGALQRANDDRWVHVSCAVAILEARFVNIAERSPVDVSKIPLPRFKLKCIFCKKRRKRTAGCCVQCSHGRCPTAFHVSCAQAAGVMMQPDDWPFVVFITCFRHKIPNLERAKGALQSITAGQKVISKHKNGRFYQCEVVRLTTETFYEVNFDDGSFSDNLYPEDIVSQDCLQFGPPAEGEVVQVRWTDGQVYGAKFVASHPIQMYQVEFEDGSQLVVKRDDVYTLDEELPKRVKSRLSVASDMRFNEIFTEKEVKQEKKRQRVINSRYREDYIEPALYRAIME

SMILES | Potency | activity change, negative = inhibition
C/C(=N/NC(=O)c1ccn(C)n1)c1ccncc1 |  | -9.58%
Cc1cc2nn(-c3ccc(Cl)cc3)nc2cc1NC(=O)C(C)C |  | -3.59%
COc1ccccc1CN1CCN(C(c2ccccc2)c2ccccc2)CC1 | 50.1 µM (active) | 
COC(=O)c1ccccc1S(=O)(=O)Nc1ccc(OC)cc1 |  | -26.2%
O=[N+]([O-])c1ccc(N(CCO)Cc2ccccc2)c([N+](=O)[O-])c1 |  | -35.1%
Cc1cc(NC(=O)C(C)SCC(=O)Nc2ccccc2N2CCCCC2)no1 (stereo not drawn) |  | -23.4%
CCN(CC)CCNC(=O)c1cc2c(=O)oc3ccc(C)cc3c2s1 |  | 5.72%
Cc1ccc(-c2nn(CCC(=O)Nc3ccc(Cl)c(Cl)c3)c(=O)c3ccccc23)cc1 |  | -14.6%
CCOc1ccc(NC(=O)CCC(=O)N2CC(C)Oc3ccc(C)cc32)cc1 (stereo not drawn) |  | -2.32%
COc1ccccc1Nc1nc(N)nc(CSC(=S)N2CCOCC2)n1 |  | -7.91%
Cc1ccccc1Nc1nn2c(=O)c3ccc(C(=O)NCCc4ccc(Cl)cc4)cc3nc2s1 |  | -9.31%
COc1ccc(Cl)cc1NC(=O)Cn1c(=O)c2ccccc2n2nncc12 |  | -26.8%
CN(C)CCOCCOc1ccc(Cl)c2ccccc12 | 3.16 µM (active) | 
O=C(CCn1c(=S)[nH]c2ccccc2c1=O)NCCCN1CCCC1=O | 17.8 µM (active) | 
O=C(O)c1n[nH]nc1-c1ccccc1 | 4.47 µM (active) | 
Cc1c(-c2nc(-c3ccc4c(c3)OCO4)no2)nnn1-c1ccc(Br)cc1F |  | -11.4%
Cc1ccc2onc(CC(=O)N3CCN(c4ccc(Cl)cc4)CC3)c2c1 |  | -19.7%
CCn1c2ccccc2c2cc(NC(=O)C/C(C)=N/NC(=O)c3ccccc3N)ccc21 |  | -20.1%
O=C(Nc1cccc(Cl)c1N1CCOCC1)c1ccc2c(c1)OCCO2 |  | -11.1%
COc1cccc(CC(=O)OCC(=O)NCc2ccc3c(c2)OCO3)c1 |  | -5.52%
CC1CCN(C(=O)Cn2c(=O)n(-c3ccc(Cl)cc3)c(=O)c3c4c(sc32)CCC4)CC1 |  | -8.53%
COc1cccc(C(=O)Nc2ccc3oc(-c4ccc5ccccc5c4)nc3c2)c1 |  | -27.5%
COc1cc(CNCc2cccs2)cc(Br)c1OC |  | -0.752%
COc1ccccc1CNC(=O)C(=O)NCC(c1cccs1)S(=O)(=O)c1cccs1 (stereo not drawn) |  | -17.5%
Cc1ccc2[nH]c(=O)c(-c3nc4c(C)cccn4c3NCc3ccco3)cc2c1 |  | -23.3% [at 11.4 µM]
CC(=O)N1CCN(CC(c2ccccc2)c2ccccc2)CC1 |  | -9.23%

SMILES | Potency | activity change, negative = inhibition
COc1cc(C2/C(=C(\O)c3ccc4c(c3)CC(C)O4)C(=O)C(=O)N2Cc2ccco2)ccc1O (stereo not drawn) |  | -24.3%
COc1ccc2[nH]cc(CCN3C(=O)c4ccc(C(=O)O)cc4C3=O)c2c1 |  | -10.6%
C/C=C/c1ccc(OCCCCN2CCC(C)CC2)c(OC)c1 | 3.16 µM (active) | 
O=[N+]([O-])c1ccccc1Nc1ccc(O)cc1 | 63.1 µM (active) | 
COc1ccc(S(=O)(=O)Nc2ccc3cn[nH]c3c2)cc1[N+](=O)[O-] |  | -31.1%
COc1ccc(N2C(=O)CSC23C(=O)N(Cc2cccc(F)c2)c2ccccc23)cc1Cl (stereo not drawn) |  | -12.4%
Cc1ccc(-c2cc(-c3coc4ccccc4c3=O)c3c(n2)-c2cc(Cl)ccc2OC3)cc1 |  | -7.84%
CSCCC(C(=O)NC1=NCCS1)N1C(=O)c2ccccc2C1=O (stereo not drawn) | 79.4 µM (active) | 
CCN(CC)CCCSc1nc2ccccc2s1 | 28.2 µM (active) | 
CSCCC(NC(=O)c1ccc(=O)n(C)n1)c1nc2ccccc2[nH]1 (stereo not drawn) | 89.1 µM (active) | 
CCOC(=O)c1ccc(NC(=O)Cn2c(=O)cc(C)c3c(C)nn(-c4cccc(F)c4)c32)cc1 |  | -6.67%
Cc1cc(/C=N/NC(N)=O)c(C)n1C1CCCCC1 |  | -26.2%
COC(C(=O)Nc1ccc(C(C)=O)cc1)c1ccccc1 (stereo not drawn) |  | -6.88%
Cc1nn(-c2nc(-c3ccccc3)cc(C(F)(F)F)n2)c(C)c1Cl |  | 33.8%
CCCn1c2ccccc2c2cnn(CC(=O)N(C)c3ccccc3CC)c(=O)c21 |  | -26.7%
NC(=O)CSc1nc2c(oc3ccccc32)c(=O)n1Cc1ccccc1 |  | -8%
CN1CCN(CCCNC(=O)c2ccc(/C=C3\Oc4ccccc4N(Cc4ccc(Cl)cc4)C3=O)cc2)CC1 |  | -1.17%
CCC1=Nc2cc(C(=O)NCC(C)c3ccccc3)ccc2Sc2ccc(C)cc21 (stereo not drawn) |  | -12.7%
CCOc1ccccc1OCCCNCc1ccccc1 | 5.01 µM (active) | 
COc1ccccc1NC(=O)Cn1cnc2ccc(S(=O)(=O)N3CCC(C)CC3)cc2c1=O |  | -19.8%
CC1CCCC(NC(=O)CSc2nccn2C)C1C (stereo not drawn) |  | -21.8%
CCN(C(=O)COC(=O)c1ccccc1O)c1cccc2ccccc12 |  | 5.48%
Cc1cc(Nc2ccc(C(=O)N3CCCCC3)cc2)c2cccc(C)c2n1 |  | 8.87%
N#Cc1nc(Nc2cccc(Cl)c2)nc(NC2CCCC2)n1 |  | -11.6%
COc1ccc(-c2cc(C3CCN(c4ncccc4[N+](=O)[O-])CC3)[nH]n2)cc1 | 56.2 µM (active) | 
COc1cc(OC)c(C(=O)NCc2ccc3c(c2)OCO3)cc1OC |  | -16.7%

SMILES | Potency | activity change, negative = inhibition
CCOc1ccccc1N(C)C(=O)c1cc2c(s1)-c1ccccc1OC2 |  | 5.82%
O=C(COc1ccc(Cl)cc1Cl)N/N=C/c1ccccn1 |  | 6.74%
COc1ccc(S(=O)(=O)/N=C2\C=C(NS(=O)(=O)c3ccccc3)C(=O)c3ccccc32)cc1 | 39.8 µM (active) | 
Cc1ccc(O)c(NC(=O)CCS(=O)(=O)c2nc(-c3ccc4c(c3)OCO4)cc(C(F)(F)F)n2)c1 |  | -25.6%
Cc1cccc(N2CCN(C(=O)c3cccc(S(=O)(=O)N4CCc5ccccc5C4)c3)CC2C)c1 (stereo not drawn) |  | -19.5%
O=S(=O)(c1ccccc1)N1CCc2ccccc21 |  | 11.8%
Cc1ccc(CN2C(=O)SC(Nc3ccccc3)C2=O)cc1 (stereo not drawn) |  | 14.8%
CCOc1ccc(NC(=O)c2c(NC(=O)Cc3ccccc3)sc3c2CCC(C)C3)cc1 (stereo not drawn) |  | -34%
O=S(=O)(c1ccc(Br)cc1)c1nnn2c1nc(NC1CCCCCC1)c1sccc12 |  | -9.52%
CCOc1ccc(CNC(=O)c2ccc3nc(CC)c(CC)nc3c2)cc1OC |  | -13.7%
Cc1ccc(-c2nc3cccc(C)n3c2Nc2ccc3c(c2)OCCO3)cc1 | 11.2 µM (active) | 
Cc1ccccc1Nc1nc(N)nc(CSc2ccccc2)n1 |  | -23.1%
CCCCCn1c(=O)[nH]c2cc(C(=O)Nc3cc(C)cc(C)c3)ccc2c1=O |  | -7.85%
C[C@H](NC(=O)c1nc[nH]c1C(=O)NCC(=O)OC(C)(C)C)c1ccccc1 |  | -20%
Cc1ccc(S(=O)(=O)NCCSc2ccccc2)cc1[N+](=O)[O-] |  | -24.5%
COc1cccc(C(=O)NCc2ccc3c(c2)CCN3C(=O)c2ccncc2)c1 |  | -10.3%
Cc1cc(C)cc(NC(=O)CSc2nc(=O)n(CCN3CCOCC3)c3c2CCC3)c1 |  | -23.1%
CCn1c2c(c(=O)n3ncc(C(=O)N4CCN(c5ccccc5)CC4)c13)CN(Cc1ccc(OC)cc1)CC2 |  | -16.6%
COc1ccc(OC)c(-c2noc(N3CCN(c4cc(Cl)ccc4C)CC3)n2)c1 |  | -28.1%
COc1ccc(-c2nn3c(-c4ccc(OC)cc4)nnc3c3ccccc23)cc1 |  | 5.15%
CCN(CC)C(=O)CSc1nc2ccsc2c(=O)n1Cc1ccccc1Cl |  | -10%
CC(C)c1ccc2oc(-c3cc(NC(=O)c4cccs4)ccc3Cl)nc2c1 |  | -2.99%
CN1CCN(C(=O)c2ccc(-c3ccc(Br)cc3)o2)CC1 |  | -26.3%
CCCS(=O)(=O)c1ncc(Cl)c(C(=O)Nc2scc(-c3ccccc3)c2C(=O)OCC)n1 |  | -35.8%
CC(=O)N1CCN(c2ccc(NCc3ccc(C(C)C)cc3)cc2)CC1 | 44.7 µM (active) | 
O=S(=O)(NCCc1nnc2ccc(SCc3ccc(Cl)cc3Cl)nn12)c1ccccc1 |  | -28.2%

SMILES | Potency | activity change, negative = inhibition
CCOC(=O)C1CCN(Cc2ccc(-c3ccccc3)cc2)CC1 | 17.8 µM (active) | 
COCCNC(=O)CSc1nc(-c2ccccc2)[nH]c1-c1ccc(C)cc1 |  | -23.3%
CCOC(=O)c1c(C)n(S(=O)(=O)c2ccc(C)cc2C)c2ccc(NS(=O)(=O)c3ccc(C)cc3C)cc12 |  | -31%
CCOc1ccc2nc(/N=C/c3nc(-c4ccccc4)oc3O)sc2c1 |  | 0.641%
Cc1sc2ncn(CC(=O)NCCN(C)C)c(=O)c2c1S(=O)(=O)N1CCC(C)CC1 | 22.4 µM (active) | 
COc1cccc(OC)c1C(=O)N1CCN(Cc2cccnc2)CC1 | 5.01 µM (active) | 
O=C(CC1Sc2ccccc2NC1=O)NNc1ccc(Cl)c(Cl)c1 (stereo not drawn) |  | -9.09%
Cc1ccc(-c2cc(C(=O)NC3CCN(Cc4ccccc4)CC3)c3ccccc3n2)cc1 |  | -14.5%
COc1ccc(OCCCC(=O)Oc2ccc(OC)cc2)cc1 |  | -6.34%
COc1ccccc1CNCc1ccc(C(=O)O)s1 |  | -5.03%
COc1cc2c(=O)c(S(=O)(=O)c3ccc(C(C)C)cc3)cn(Cc3ccccc3C)c2cc1OC |  | -26.8%
COc1ccccc1Cn1c(CO)nc2ccccc21 |  | -17.6%
COc1ccc(OCc2ccc(-c3nc4ccccc4c(=O)n3N)o2)cc1 |  | -10.8%
COc1ccc(N=C2C=CC(=O)O2)cc1 | 79.4 µM (active) | 
Cc1ccc(-c2cc(C(F)(F)F)c(C#N)c(SCC(=O)Nc3ccccc3)n2)cc1 |  | 1.72%
Cc1cc(=O)n(CC(=O)Nc2cccc([N+](=O)[O-])c2)c(-n2nc(C)cc2C)n1 |  | -18.2%
CCOc1cc(C2C(C(=O)OC(C)C)=C(C)NC3=C2C(=O)CCC3)cc([N+](=O)[O-])c1O (stereo not drawn) |  | -4.86%
CC(C)(C)C1C/C(=C/c2ccco2)C(=O)/C(=C/c2ccco2)C1 (stereo not drawn) | 31.6 µM (active) | 
C/C(=N\Nc1cccc(C(=O)O)c1)c1ccc2c(c1)Nc1ccccc1S2 | 56.2 µM (active) | 
C[n+]1ccc(C(=O)NCc2ccccc2)cc1 |  | 7.97%
COc1cccc(/C=N\NC(=O)C2=NNC(=O)C2C)c1O (stereo not drawn) | 56.2 µM (active) | 
CC(=O)Nc1ccc(NC(=O)COc2ccc(S(=O)(=O)NC(C)c3ccccc3)cc2)cc1 (stereo not drawn) |  | -12.4%
COc1cc(Cl)c(S(=O)(=O)N2CCN(Cc3ccc4c(c3)OCO4)CC2)cc1Cl |  | -21.1%
CC(=O)Nc1ccc(S(=O)(=O)Nc2ccc(N3CCCCC3)cc2)cc1 | 20 µM (active) | 
COc1cc(/C=N/NC(=S)Nc2cccnc2)cc(OC)c1O |  | -14.8%
